# Data: article PMC7862700, “An all-to-all approach to the identification of sequence-specific readers for epigenetic DNA modifications on cytosine”
# Key:
# Assay in all cases: DAPPL (digital affinity profiling via proximity ligation, sequencing); 10 mM Tris-HCl pH 7.5, 50 mM NaCl, 1 mM DTT, 4% glycerol, room temperature, 30 min; GST-TFs on glutathione beads, 16-mer random dsDNA library, 0.1% formaldehyde crosslink after washing; high values mean tight binding
# FLI1 = target: T1, FLI1 (Homo sapiens, UniProt Q01543 1-452); conditions: protein: recombinant; tags: N-terminal GST; dsDNA, one strand shown
# T1 sequence: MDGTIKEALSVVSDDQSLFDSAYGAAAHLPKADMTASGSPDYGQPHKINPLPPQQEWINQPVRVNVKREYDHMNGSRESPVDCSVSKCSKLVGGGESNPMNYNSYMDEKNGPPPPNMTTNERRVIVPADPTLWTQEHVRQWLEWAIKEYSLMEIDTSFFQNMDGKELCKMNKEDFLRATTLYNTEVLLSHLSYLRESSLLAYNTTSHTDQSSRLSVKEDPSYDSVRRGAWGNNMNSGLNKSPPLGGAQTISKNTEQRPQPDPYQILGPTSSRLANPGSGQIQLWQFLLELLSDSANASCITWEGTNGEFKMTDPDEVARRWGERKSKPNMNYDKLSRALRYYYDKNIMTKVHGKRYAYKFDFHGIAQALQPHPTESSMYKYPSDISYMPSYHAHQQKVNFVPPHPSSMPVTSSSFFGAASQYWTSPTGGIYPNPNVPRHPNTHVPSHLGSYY
# Outline: (§1)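 Beads coated with glutathione captured GST-fused human transcription factors that had been expressed in yeast, and the factors were then given DNA barcodes and pooled with a tag-only sample. The pools were incubated with 200 nmole of a random double-stranded 16-mer DNA library in Tris/NaCl/DTT/glycerol buffer for 30 min at room temperature, washed, crosslinked with 0.1% formaldehyde and proximity-ligated with BsaI/T4 ligase at 37 °C for 1 h. PCR amplification and Illumina NextSeq500 sequencing came last. Binding signal is each hexamer's read frequency for a factor divided by its frequency for the tag-only sample.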
# ELK1 = target: T2, ELK1 (Homo sapiens, UniProt P19419 1-428); conditions: protein: recombinant; tags: N-terminal GST; dsDNA, one strand shown
# T2 sequence: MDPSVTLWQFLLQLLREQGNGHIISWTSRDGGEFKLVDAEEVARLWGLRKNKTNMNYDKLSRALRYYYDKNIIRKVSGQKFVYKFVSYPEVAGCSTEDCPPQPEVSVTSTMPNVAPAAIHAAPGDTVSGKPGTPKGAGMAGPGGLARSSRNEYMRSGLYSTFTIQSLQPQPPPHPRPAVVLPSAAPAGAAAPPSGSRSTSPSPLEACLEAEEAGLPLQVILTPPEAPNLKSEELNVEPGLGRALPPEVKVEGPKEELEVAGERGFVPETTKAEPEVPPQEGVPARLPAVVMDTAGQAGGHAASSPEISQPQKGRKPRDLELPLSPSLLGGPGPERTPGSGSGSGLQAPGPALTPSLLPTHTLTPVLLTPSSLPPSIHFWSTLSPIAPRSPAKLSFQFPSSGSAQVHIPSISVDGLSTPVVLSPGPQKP
# Outline: as §1
# GABPA = target: T3, GABPA (Homo sapiens, UniProt Q06546 1-454); conditions: protein: recombinant; tags: N-terminal GST; dsDNA, one strand shown
# T3 sequence: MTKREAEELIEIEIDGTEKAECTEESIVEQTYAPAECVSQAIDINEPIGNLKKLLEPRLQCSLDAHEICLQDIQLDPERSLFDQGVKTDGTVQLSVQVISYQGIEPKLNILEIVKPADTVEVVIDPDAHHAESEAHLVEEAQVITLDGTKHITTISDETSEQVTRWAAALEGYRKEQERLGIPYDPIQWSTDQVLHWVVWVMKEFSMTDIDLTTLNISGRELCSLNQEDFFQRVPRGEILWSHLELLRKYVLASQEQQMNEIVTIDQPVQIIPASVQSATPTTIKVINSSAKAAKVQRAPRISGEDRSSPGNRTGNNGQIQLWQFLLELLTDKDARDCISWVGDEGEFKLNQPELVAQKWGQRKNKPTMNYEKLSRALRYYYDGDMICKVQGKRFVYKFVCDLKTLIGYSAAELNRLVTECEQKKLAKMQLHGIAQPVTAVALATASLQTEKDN
# Outline: as §1
# ERG = target: T4, ERG (Homo sapiens, UniProt P11308 1-479); conditions: protein: recombinant; tags: N-terminal GST; dsDNA, one strand shown
# T4 sequence: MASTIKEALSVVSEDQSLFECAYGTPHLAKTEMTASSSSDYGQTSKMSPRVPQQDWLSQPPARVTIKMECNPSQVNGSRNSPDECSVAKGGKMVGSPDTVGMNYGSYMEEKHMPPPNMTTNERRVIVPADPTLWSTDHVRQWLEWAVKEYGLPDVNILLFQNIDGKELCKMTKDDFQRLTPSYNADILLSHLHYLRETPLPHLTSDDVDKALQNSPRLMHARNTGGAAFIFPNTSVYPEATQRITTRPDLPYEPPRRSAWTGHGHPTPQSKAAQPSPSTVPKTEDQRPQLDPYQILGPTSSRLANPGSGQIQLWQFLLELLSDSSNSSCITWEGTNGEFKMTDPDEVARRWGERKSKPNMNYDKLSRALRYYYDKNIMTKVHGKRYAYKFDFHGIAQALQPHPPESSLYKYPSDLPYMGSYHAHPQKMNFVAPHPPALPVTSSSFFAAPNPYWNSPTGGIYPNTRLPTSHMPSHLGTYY
# Outline: as §1
# ELF1 = ELF1 (Homo sapiens, UniProt P32519 1-619); conditions: protein: recombinant; tags: N-terminal GST; dsDNA, one strand shown
# Outline: as §1
# EHF = target: T5, EHF (Homo sapiens, UniProt Q9NZC4 1-300); conditions: protein: recombinant; tags: N-terminal GST; dsDNA, one strand shown
# T5 sequence: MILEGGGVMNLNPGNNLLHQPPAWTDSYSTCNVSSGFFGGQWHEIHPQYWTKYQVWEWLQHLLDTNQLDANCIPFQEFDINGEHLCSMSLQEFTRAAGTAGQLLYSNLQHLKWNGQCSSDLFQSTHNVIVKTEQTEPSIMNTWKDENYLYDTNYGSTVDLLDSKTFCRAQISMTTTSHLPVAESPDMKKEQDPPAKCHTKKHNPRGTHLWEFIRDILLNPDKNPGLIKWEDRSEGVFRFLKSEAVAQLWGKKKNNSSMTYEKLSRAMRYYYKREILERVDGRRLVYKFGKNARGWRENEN
# Outline: as §1
# SPI1 = SPI1 (Homo sapiens, UniProt P17947 1-270); conditions: protein: recombinant; tags: N-terminal GST; dsDNA, one strand shown
# Outline: as §1
# SPIB = SPIB (Homo sapiens, UniProt Q01892 1-262); conditions: protein: recombinant; tags: N-terminal GST; dsDNA, one strand shown
# Outline: as §1
# ELK3 = target: T6, ELK3 (Homo sapiens, UniProt P41970 1-407); conditions: protein: recombinant; tags: N-terminal GST; dsDNA, one strand shown
# T6 sequence: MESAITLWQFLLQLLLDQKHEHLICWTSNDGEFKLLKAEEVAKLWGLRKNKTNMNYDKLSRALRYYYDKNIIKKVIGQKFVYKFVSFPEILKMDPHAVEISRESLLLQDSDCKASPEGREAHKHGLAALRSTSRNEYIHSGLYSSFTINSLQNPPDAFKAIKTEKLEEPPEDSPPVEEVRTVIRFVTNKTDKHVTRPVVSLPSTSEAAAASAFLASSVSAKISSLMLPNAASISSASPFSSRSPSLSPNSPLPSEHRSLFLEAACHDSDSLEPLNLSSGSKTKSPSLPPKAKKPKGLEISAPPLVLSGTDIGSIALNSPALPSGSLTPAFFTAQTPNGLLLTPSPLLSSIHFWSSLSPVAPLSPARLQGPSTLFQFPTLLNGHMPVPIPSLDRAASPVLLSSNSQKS
# Outline: as §1
# FEV = target: T7, FEV (Homo sapiens, UniProt Q99581 1-238); conditions: protein: recombinant; tags: N-terminal GST; dsDNA, one strand shown
# T7 sequence: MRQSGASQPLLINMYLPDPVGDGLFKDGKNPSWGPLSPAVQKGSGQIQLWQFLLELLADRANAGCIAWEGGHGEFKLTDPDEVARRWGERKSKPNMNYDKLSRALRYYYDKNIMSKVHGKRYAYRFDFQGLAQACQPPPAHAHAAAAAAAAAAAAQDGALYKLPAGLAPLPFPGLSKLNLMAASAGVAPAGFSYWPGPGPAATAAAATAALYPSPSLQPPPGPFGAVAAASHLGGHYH
# Outline: as §1
# ETV5 = ETV5 (Homo sapiens, UniProt P41161 1-510); conditions: protein: recombinant; tags: N-terminal GST; dsDNA, one strand shown
# Outline: as §1
# HSF1 = HSF1 (Homo sapiens, UniProt Q00613 1-529); conditions: protein: recombinant; tags: N-terminal GST; chain copies: 3; dsDNA, one strand shown
# Outline: as §1
# SPIC = target: T8, SPIC (Homo sapiens, UniProt Q8N5J4 1-248); conditions: protein: recombinant; tags: N-terminal GST; dsDNA, one strand shown
# T8 sequence: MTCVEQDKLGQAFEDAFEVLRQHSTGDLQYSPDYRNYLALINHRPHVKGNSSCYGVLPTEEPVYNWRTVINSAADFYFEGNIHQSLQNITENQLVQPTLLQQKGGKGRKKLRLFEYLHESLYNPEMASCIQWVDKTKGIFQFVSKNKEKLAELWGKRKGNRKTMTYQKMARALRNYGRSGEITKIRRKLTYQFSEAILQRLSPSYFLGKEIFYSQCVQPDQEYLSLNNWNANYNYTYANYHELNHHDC
# Outline: as §1
# ELF4 = ELF4 (Homo sapiens, UniProt Q99607 1-663); conditions: protein: recombinant; tags: N-terminal GST; dsDNA, one strand shown
# Outline: as §1
# ELK4 = target: T9, ELK4 (Homo sapiens, UniProt P28324-2 1-405); conditions: protein: recombinant; tags: N-terminal GST; dsDNA, one strand shown
# T9 sequence: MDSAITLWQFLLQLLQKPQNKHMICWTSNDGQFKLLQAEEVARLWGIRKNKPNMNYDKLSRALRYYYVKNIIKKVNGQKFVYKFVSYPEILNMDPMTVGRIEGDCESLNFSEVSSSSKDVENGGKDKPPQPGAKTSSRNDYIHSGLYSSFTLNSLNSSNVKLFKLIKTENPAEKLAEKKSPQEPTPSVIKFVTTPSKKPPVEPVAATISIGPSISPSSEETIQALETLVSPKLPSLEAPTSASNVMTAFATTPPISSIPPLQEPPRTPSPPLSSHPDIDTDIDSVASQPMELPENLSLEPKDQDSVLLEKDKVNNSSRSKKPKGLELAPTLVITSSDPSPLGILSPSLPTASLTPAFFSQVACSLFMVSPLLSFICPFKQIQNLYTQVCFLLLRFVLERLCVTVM
# Outline: as §1
# ETV2 = target: T10, ETV2 (Homo sapiens, UniProt O00321 1-342); conditions: protein: recombinant; tags: N-terminal GST; dsDNA, one strand shown
# T10 sequence: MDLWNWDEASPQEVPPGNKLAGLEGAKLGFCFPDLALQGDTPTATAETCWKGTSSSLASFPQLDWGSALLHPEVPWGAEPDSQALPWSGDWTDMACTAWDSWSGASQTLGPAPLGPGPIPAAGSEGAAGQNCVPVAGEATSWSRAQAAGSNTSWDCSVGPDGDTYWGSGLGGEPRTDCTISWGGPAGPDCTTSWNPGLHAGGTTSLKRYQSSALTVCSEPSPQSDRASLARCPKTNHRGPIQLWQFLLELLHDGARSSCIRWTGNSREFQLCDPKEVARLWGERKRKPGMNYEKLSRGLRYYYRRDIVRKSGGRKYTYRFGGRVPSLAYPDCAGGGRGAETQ
# Outline: as §1
# ELF3 = target: T11, ELF3 (Homo sapiens, UniProt P78545 1-371); conditions: protein: recombinant; tags: N-terminal GST; dsDNA, one strand shown
# T11 sequence: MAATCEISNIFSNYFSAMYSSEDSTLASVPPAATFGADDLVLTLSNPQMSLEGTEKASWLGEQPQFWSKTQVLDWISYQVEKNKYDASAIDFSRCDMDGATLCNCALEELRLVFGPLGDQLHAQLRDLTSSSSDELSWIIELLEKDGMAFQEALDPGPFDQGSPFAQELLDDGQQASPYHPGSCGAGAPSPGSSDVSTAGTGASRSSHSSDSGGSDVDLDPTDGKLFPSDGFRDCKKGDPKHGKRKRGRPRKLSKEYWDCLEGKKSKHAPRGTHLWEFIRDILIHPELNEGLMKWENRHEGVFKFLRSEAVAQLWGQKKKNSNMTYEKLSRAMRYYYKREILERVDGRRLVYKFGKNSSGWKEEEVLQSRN
# Outline: as §1
# CRX = CRX (Homo sapiens, UniProt O43186 1-299); conditions: protein: recombinant; tags: N-terminal GST; dsDNA, one strand shown
# Outline: as §1
# ETV1 = ETV1 (Homo sapiens, UniProt P50549 1-477); conditions: protein: recombinant; tags: N-terminal GST; dsDNA, one strand shown
# Outline: as §1
# ETV5, sequence (P41161 whole entry): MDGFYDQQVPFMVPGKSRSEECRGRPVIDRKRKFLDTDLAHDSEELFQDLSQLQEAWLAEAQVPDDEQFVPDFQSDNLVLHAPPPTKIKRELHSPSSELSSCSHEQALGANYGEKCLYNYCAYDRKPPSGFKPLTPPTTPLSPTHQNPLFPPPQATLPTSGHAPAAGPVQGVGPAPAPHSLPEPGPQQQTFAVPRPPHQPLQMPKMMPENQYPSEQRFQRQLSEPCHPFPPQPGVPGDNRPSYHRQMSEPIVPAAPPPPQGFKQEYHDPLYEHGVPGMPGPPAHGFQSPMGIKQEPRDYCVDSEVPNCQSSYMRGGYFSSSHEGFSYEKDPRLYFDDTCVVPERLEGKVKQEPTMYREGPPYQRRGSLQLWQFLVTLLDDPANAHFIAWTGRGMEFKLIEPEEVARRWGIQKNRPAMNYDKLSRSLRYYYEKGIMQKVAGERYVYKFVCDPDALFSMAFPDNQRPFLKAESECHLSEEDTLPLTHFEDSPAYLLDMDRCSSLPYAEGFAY
# CRX, sequence (O43186 whole entry): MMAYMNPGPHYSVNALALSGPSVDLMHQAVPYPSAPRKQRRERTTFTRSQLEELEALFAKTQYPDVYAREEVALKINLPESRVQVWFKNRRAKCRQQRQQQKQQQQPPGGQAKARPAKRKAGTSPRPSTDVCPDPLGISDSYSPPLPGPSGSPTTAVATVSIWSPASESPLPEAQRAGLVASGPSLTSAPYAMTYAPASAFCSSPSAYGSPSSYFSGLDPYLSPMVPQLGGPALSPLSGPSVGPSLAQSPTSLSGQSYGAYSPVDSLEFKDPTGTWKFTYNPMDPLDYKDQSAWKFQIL
# ELF1, sequence (P32519 whole entry): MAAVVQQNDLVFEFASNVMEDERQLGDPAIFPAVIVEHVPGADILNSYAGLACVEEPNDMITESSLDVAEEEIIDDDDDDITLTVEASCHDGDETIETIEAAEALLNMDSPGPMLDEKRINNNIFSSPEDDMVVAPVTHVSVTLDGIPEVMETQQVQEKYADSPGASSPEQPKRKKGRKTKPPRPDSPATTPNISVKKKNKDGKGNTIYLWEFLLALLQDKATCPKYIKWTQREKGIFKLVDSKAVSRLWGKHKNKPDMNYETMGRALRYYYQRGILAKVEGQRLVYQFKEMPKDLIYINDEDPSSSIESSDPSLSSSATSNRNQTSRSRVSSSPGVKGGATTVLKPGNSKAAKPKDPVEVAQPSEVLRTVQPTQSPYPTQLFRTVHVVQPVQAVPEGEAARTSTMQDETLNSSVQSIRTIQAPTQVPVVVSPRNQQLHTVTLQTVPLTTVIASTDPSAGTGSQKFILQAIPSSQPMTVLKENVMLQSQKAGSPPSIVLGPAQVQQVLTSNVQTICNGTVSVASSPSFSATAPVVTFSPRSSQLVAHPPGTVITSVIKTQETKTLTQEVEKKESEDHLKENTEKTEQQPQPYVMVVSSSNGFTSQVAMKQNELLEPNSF
# HSF1, sequence (Q00613 whole entry): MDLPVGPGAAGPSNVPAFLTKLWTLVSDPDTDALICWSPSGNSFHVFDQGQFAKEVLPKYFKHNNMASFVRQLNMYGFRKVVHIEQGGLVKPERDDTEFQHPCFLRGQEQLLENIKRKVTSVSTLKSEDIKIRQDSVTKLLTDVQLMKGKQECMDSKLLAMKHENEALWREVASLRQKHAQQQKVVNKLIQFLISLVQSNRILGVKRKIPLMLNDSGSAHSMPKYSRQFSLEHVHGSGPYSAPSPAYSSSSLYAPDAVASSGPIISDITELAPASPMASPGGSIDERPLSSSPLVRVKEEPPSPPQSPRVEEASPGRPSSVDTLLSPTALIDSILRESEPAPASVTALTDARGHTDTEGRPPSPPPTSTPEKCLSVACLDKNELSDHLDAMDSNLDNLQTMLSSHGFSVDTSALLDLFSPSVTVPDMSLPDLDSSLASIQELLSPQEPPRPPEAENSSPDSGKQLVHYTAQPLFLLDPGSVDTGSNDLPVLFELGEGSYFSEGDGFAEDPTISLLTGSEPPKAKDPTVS
# ETV1, sequence (P50549 whole entry): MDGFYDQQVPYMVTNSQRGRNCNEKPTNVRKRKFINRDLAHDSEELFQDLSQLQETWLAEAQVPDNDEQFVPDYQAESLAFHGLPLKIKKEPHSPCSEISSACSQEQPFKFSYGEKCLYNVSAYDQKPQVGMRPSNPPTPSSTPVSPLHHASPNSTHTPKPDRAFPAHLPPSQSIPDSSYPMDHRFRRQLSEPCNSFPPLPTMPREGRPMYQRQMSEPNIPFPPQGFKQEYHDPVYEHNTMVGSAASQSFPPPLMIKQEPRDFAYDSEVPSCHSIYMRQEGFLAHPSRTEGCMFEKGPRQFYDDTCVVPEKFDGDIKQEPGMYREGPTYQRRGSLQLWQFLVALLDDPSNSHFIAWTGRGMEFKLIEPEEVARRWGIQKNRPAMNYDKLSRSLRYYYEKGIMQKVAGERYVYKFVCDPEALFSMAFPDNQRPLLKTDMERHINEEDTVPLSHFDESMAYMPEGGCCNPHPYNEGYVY
# ELF4, sequence (Q99607 whole entry): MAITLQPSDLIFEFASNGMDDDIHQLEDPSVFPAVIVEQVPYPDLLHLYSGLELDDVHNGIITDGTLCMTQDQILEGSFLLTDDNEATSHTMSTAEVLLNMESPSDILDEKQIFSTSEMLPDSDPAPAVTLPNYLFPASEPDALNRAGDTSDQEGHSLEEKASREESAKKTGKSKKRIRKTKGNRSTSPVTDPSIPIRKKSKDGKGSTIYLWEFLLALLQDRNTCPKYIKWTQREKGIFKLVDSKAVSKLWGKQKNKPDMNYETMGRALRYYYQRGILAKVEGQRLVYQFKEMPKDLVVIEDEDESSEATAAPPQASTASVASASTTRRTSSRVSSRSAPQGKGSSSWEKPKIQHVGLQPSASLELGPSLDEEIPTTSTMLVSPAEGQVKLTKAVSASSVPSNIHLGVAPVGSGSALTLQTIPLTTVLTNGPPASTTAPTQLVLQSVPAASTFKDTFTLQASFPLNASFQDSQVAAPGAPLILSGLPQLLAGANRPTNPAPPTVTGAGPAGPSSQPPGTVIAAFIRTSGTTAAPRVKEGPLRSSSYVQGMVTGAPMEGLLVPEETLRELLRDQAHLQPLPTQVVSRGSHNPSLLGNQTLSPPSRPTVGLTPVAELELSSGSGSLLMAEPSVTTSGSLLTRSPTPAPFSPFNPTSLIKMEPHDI
# SPIB, sequence (Q01892 whole entry): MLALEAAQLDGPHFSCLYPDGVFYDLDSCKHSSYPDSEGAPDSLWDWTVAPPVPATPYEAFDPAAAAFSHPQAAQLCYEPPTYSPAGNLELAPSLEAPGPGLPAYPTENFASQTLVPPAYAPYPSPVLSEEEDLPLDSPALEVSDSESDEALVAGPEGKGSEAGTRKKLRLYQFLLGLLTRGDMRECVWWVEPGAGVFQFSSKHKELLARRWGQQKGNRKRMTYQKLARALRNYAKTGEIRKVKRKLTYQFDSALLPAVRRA
sequence,measurement,setting,value
AACTGG,binding signal,FLI1,"1.22 fold enrichment (6-mer frequency, TF over GST control)"
same,binding signal,ELK1,"1.22 fold enrichment (6-mer frequency, TF over GST control)"
same,binding signal,GABPA,"1.29 fold enrichment (6-mer frequency, TF over GST control)"
same,binding signal,ERG,"1.31 fold enrichment (6-mer frequency, TF over GST control)"
same,binding signal,ELF1,"1.27 fold enrichment (6-mer frequency, TF over GST control)"
same,binding signal,EHF,"1.17 fold enrichment (6-mer frequency, TF over GST control)"
same,binding signal,SPI1,"1.31 fold enrichment (6-mer frequency, TF over GST control)"
same,binding signal,SPIB,"1.25 fold enrichment (6-mer frequency, TF over GST control)"
same,binding signal,ELK3,"1.28 fold enrichment (6-mer frequency, TF over GST control)"
same,binding signal,FEV,"1.12 fold enrichment (6-mer frequency, TF over GST control)"
same,binding signal,ETV5,"1.21 fold enrichment (6-mer frequency, TF over GST control)"
same,binding signal,HSF1,"1.25 fold enrichment (6-mer frequency, TF over GST control)"
same,binding signal,SPIC,"1.38 fold enrichment (6-mer frequency, TF over GST control)"
same,binding signal,ELF4,"1.25 fold enrichment (6-mer frequency, TF over GST control)"
same,binding signal,ELK4,"1.27 fold enrichment (6-mer frequency, TF over GST control)"
same,binding signal,ETV2,"1.31 fold enrichment (6-mer frequency, TF over GST control)"
same,binding signal,ELF3,"1.17 fold enrichment (6-mer frequency, TF over GST control)"
same,binding signal,CRX,"1.16 fold enrichment (6-mer frequency, TF over GST control)"
same,binding signal,ETV1,"1.14 fold enrichment (6-mer frequency, TF over GST control)"
